Source: PubChem BioAssay (EPA / NIEHS)
Results filed as inconclusive are left out. Calls of active or inactive are those of the source. Rule for the calls: active = hit-call score of the fitted dose curve at least 0.9, where 1 is the maximum; inconclusive = response in the unintended direction; inactive = score below 0.9.

What was measured:
[1] = ATG_XTT_Cytotoxicity: Cytotoxicity Assessment in the Attagene TRANS-FACTORIAL HepG2 Assay (AID 2283584)
In short: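 Transfect HepG2 with GAL4-UAS reporter units, dose compound, incubate 24 h, then measure viable cell number by XTT. Fit concentration response against DMSO baseline.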

[2] = TOX21_p53_BLA_p3_viability: Viability Assessment in the Tox21 HCT-116 p53 Agonism Beta-lactamase Assay, Phase 3 (AID 2283593);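 note: cells exposed to compound for 16 h before reading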
In short: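 HCT116 cells, 4000/well, dosed 5 h after plating by pin transfer (217-fold dilution from DMSO stock) and incubated 16 h at 37C, 5% CO2. Viability read as ATP luminescence with CellTiter-Glo after 30 min at room temperature.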

[3] = molecular target: Cellular tumor antigen p53 (Homo sapiens) (UniProt P04637); experiment: TOX21_p53_BLA_p3_ratio: Tox21 HCT-116 p53 Agonism Beta-lactamase Assay, Ratio, Phase 3 (AID 2283596)
Sequence of Cellular tumor antigen p53 (Homo sapiens) (P04637 whole entry, looked up): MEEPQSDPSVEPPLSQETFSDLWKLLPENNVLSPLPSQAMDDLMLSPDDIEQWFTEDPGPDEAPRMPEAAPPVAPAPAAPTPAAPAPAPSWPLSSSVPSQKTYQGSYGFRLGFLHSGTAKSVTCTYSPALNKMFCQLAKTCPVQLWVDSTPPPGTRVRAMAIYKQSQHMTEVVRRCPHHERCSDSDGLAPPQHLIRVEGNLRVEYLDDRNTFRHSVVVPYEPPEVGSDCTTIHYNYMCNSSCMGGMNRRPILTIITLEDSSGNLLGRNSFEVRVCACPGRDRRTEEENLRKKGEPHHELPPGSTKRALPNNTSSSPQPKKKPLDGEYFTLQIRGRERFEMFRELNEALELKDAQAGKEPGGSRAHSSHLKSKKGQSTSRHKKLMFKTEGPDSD
In short: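 HCT116 p53-bla cells (4000/well) given compound in DMSO (217-fold dilution) after 5 h, incubated 16 h at 37C. CCF4-AM substrate 2 h at room temperature; 460/530 nm emission ratio, gain fitted against DMSO.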

[4] = TOX21_p53_BLA_p4_viability: Viability Assessment in the Tox21 HCT-116 p53 Agonism Beta-lactamase Assay, Phase 4 (AID 2283597);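 note: hits lower the luminescence signal meaning cytotoxicity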
In short: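 Compound exposure of HCT116 cells lasts 16 h at 37C, 5% CO2, with DMSO stocks diluted 217-fold. Cellular ATP is then quantified by CellTiter-Glo luminescence after 30 min at room temperature.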

[5] = molecular target: Cellular tumor antigen p53 (Homo sapiens) (UniProt P04637); experiment: TOX21_p53_BLA_p5_ratio: Tox21 HCT-116 p53 Agonism Beta-lactamase Assay, Ratio, Phase 5 (AID 2283599)
In short: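 HCT-116 p53-bla cells (4000/well) plated 5 h, dosed with compound (217-fold DMSO dilution) for 16 h at 37 C; CCF4-AM substrate 2 h at room temperature. Activity is the 460/530 nm emission ratio (405 nm excitation), fitted in gain-of-signal direction versus DMSO.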

[6] = TOX21_p53_BLA_p5_viability: Viability Assessment in the Tox21 HCT-116 p53 Agonism Beta-lactamase Assay, Phase 5 (AID 2283600)
In short: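 Counter-readout for cytotoxicity: ATP-dependent luminescence from CellTiter-Glo, read in the beta-lactamase wells after 30 min at RT, following a 16 h compound exposure at 37C.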

[7] = molecular target: Cellular tumor antigen p53 (Homo sapiens) (UniProt P04637); experiment: TOX21_p53_BLA_p4_ratio: Tox21 HCT-116 p53 Agonism Beta-lactamase Assay, Ratio, Phase 4 (AID 2283601)
In short: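 HCT-116 p53 beta-lactamase reporter cells (4000/well) preincubated 5 h, then compound (217-fold dilution of DMSO stock) for 16 h at 37C. CCF4-AM substrate added 2 h at room temperature; 460/530 nm emission ratio fitted upward versus DMSO.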

[8] = TOX21_p53_BLA_p2_viability: Viability Assessment in the Tox21 HCT-116 p53 Agonism Beta-lactamase Assay, Phase 2 (AID 2283591);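 note: actives lower the ATP signal meaning cytotoxicity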
In short: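 HCT116 p53-bla cells, 4000/well, dosed after 5 h plating (217-fold dilution of DMSO stocks) and incubated 16 h at 37C. Viability taken as cellular ATP by CellTiter-Glo luminescence after 30 min RT; signal loss marks cytotoxicity.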

[9] = molecular target: Cellular tumor antigen p53 (Homo sapiens) (UniProt P04637); experiment: TOX21_p53_BLA_p2_ratio: Tox21 HCT-116 p53 Agonism Beta-lactamase Assay, Ratio, Phase 2 (AID 2283592)
In short: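 An inducible beta-lactamase reporter in HCT116 cells signals p53 pathway activation. After 16 h chemical exposure at 37C, cells load CCF4-AM substrate for 2 h at room temperature; activity is the cleaved/uncleaved emission ratio relative to DMSO.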

Measured: AC50

Nc1cccnc1
not listed: [8] | [9]
inactive: all other assays above

c1csc(-c2ccc(-c3cccs3)s2)c1
active: [3] 41.9 µM | [5] 59.3 µM | [7] 46.1 µM
inactive: [1] | [8]

Cc1c([N+](=O)[O-])c(C)c([N+](=O)[O-])c(C(C)(C)C)c1[N+](=O)[O-]
inactive: [1] | [8] | [5] | [6] | [7]
active: [4] 42.5 µM

Clc1cc(C(Cl)(Cl)Cl)cnc1Cl
not listed: [2] | [4] | [9]
inactive: all other assays above

O=C(CBr)c1ccc(O)cc1
not listed: [2] | [8]
inactive: all other assays above

O=CCCl
not listed: [4] | [6] | [8]
inactive: all other assays above

CCCCS(=O)(=O)Cl
inactive: [1] | [3] | [4] | [6]

N#Cc1ccc(Cl)cc1
inactive: [1] | [4] | [5] | [7]

Cc1cc(C(F)(C(F)(F)F)C(F)(F)F)ccc1NC(=O)c1cccc(I)c1C(=O)NC(C)(C)CS(C)(=O)=O
active: [7] 56.9 µM
not listed: [2] | [8]
inactive: all other assays above

CCOC(=O)CCN(SN(C)C(=O)Oc1cccc2c1OC(C)(C)C2)C(C)C
not listed: [2] | [4] | [9]
inactive: all other assays above

COc1ccc(N)cc1
not listed: [2] | [3] | [9]
inactive: all other assays above

CS(=O)(=O)c1ccc(C(=O)C2C(=O)CCCC2=O)c(Cl)c1COCC(F)(F)F
inactive: [1] | [3] | [5] | [7]
